Source: the supplement of paper PMC10849652
Targets with a hit are over-represented here; the source holds about 7,900 in all. About 0.6% of all pairs of compound and target were hits. Unmarked numbers belong to inactive results.

Columns and labels:
Experiment in all cases: log2 fold change, soluble protein after heating vs DMSO (PISA); higher = thermal stabilisation; K562 cells, 10 uM, 30 min; active = over 0.2 and 3.5 SD of the protein, either way, in both replicates (recomputed)
[1] = compound: CC[C@@H]1C(=O)N(C)c2cnc(Nc3ccc(C(=O)NC4CCN(C)CC4)cc3OC)nc2N1C1CCCC1
Outline: (§1)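 Aliquots of K562 cells (2×10^6 cells/mL) treated with 10 μM compound for 30 min were heated for 3 min over 48°C-58°C. After pooling and extraction in PBS with 0.5% NP-40 at 4°C, soluble protein from a 21,000xg, 90 min spin was quantified by TMTpro 16plex LC-MS/MS with channel sums equalised. Thermal stability is expressed against control samples, from duplicates, as a log2 fold change.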

volasertib = compound: CC[C@@H]1C(=O)N(C)c2cnc(Nc3ccc(C(=O)N[C@H]4CC[C@H](N5CCN(CC6CC6)CC5)CC4)cc3OC)nc2N1C(C)C [volasertib]
Outline: as §1

[2] = compound: CC[C@H](C)N1C=C(C2=C(C=C(C=C21)C3=CN=C(C=C3)N4CCNCC4)C(=O)NCC5=C(C=C(NC5=O)C)C)C
Outline: as §1

epoxomicin = compound: CC[C@H](C)[C@@H](C(=O)N[C@@H]([C@@H](C)O)C(=O)N[C@@H](CC(C)C)C(=O)[C@]1(CO1)C)NC(=O)[C@H]([C@@H](C)CC)N(C)C(=O)C [epoxomicin]
Outline: as §1

[3] = compound: CCn1c(C(=O)N(C2CC2)C2CC2)cc2c3c(ncn3C)c(Nc3cc(C)n(C)n3)nc21
Outline: as §1

[4] = compound: CCn1cc(-c2ccnc3[nH]c(-c4cccc(CN(C)C)c4)cc23)c(-c2ccc(NC(=O)N(C)C)cc2)n1
Outline: as §1

[5] = compound: CN(C)CC(=O)Nc1ccc2[nH]c(=O)c3ccccc3c2c1
Outline: as §1

rosiglitazone = compound: CN(CCOC1=CC=C(C=C1)C[C@H]2C(=O)NC(=O)S2)C3=CC=CC=N3 (racemic) [rosiglitazone]
Outline: as §1

[6] = compound: CN1C2=C(C3=C1C(=O)N(N=C3)CC4=CC(=CC=C4)N)SC(=C2)S(=O)C
Outline: as §1

[7] = compound: CN1CCC(CNc2ccc3ncc(-c4cccc(OC(F)(F)F)c4)n3n2)CC1
Outline: as §1

saracatinib = compound: CN1CCN(CCOc2cc(OC3CCOCC3)c3c(Nc4c(Cl)ccc5c4OCO5)ncnc3c2)CC1 [saracatinib]
Outline: as §1

sotrastaurin = compound: CN1CCN(c2nc(C3=C(c4c[nH]c5ccccc45)C(=O)NC3=O)c3ccccc3n2)CC1 [sotrastaurin]
Outline: as §1

alvocidib = compound: CN1CC[C@H](c2c(O)cc(O)c3c(=O)cc(-c4ccccc4Cl)oc23)[C@H](O)C1 [alvocidib]
Outline: as §1

Tubastatin A = compound: CN1CCc2c(c3ccccc3n2Cc2ccc(C(=O)NO)cc2)C1 [Tubastatin A]
Outline: as §1

[8] = compound: CNC(=O)C1=CC=CC=C1NC2=NC(=NC=C2Cl)NC3=C(C=C(C=C3)N4CCOCC4)OC
Outline: as §1

defactinib = compound: CNC(=O)c1ccc(Nc2ncc(C(F)(F)F)c(NCc3nccnc3N(C)S(C)(=O)=O)n2)cc1 [defactinib]
Outline: as §1

rucaparib = compound: CNCc1ccc(-c2[nH]c3cc(F)cc4c3c2CCNC4=O)cc1 [rucaparib]
Outline: as §1

[9] = compound: CNc1nc(-c2ccc3c(N)n[nH]c3c2)cc(N2C[C@@H](C(=O)NC3CCCCC3)CC[C@H]2C)n1
Outline: as §1

encorafenib = compound: COC(=O)N[C@@H](C)CNc1nccc(-c2cn(C(C)C)nc2-c2cc(Cl)cc(NS(C)(=O)=O)c2F)n1 [encorafenib]
Outline: as §1

[10] = compound: COC(=O)[C@H](CCSC)NC(=O)C1=C(C=C(C=C1)NC[C@H](CS)N)C2=CC=CC=C2
Outline: as §1

Sequence of UniProt Q9UI12 (Q9UI12 whole entry, looked up): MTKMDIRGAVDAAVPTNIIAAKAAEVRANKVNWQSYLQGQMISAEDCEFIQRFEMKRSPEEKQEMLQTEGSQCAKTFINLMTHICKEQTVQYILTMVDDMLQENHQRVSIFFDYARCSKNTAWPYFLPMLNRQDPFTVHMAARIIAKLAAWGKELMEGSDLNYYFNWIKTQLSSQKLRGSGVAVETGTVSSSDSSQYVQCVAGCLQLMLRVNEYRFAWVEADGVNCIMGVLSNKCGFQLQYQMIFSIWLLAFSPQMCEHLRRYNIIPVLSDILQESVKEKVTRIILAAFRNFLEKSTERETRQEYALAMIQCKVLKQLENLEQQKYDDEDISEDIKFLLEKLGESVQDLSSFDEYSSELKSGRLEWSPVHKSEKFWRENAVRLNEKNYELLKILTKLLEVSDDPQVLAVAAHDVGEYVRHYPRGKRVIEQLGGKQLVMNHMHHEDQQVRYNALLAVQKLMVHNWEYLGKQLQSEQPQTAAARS
Sequence of UniProt P54886 (P54886 whole entry, looked up): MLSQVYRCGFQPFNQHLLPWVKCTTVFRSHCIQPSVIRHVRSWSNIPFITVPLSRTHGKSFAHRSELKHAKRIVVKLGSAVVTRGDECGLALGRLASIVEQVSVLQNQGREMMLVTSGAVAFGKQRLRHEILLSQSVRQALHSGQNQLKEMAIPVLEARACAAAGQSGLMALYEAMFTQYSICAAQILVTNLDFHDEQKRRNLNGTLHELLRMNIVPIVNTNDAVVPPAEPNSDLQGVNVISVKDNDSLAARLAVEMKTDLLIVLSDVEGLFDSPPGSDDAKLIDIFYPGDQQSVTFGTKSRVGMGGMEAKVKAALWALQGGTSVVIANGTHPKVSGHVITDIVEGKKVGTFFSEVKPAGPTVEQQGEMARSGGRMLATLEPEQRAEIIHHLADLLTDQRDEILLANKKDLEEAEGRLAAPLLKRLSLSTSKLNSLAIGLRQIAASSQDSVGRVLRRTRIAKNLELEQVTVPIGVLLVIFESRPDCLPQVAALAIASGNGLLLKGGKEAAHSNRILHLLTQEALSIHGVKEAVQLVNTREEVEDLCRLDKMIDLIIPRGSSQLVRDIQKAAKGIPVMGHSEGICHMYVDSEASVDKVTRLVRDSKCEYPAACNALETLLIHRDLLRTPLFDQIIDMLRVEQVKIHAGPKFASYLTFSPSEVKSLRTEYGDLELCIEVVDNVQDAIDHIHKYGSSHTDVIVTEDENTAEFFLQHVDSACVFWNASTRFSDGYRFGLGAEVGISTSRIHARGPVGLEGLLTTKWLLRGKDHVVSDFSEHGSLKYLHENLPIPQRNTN
Sequence of UniProt Q13685 (Q13685 whole entry, looked up): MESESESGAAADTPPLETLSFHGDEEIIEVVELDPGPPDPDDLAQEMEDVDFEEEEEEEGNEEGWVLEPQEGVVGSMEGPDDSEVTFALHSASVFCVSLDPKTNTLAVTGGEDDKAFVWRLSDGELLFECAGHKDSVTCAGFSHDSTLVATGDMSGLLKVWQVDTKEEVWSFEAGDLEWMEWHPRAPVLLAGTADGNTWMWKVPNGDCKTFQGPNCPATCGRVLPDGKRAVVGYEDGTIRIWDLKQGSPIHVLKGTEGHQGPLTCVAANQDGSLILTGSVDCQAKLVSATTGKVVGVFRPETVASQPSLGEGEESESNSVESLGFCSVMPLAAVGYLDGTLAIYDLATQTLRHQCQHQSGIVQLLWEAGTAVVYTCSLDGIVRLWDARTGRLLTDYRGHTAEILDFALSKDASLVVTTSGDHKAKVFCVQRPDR
Sequence of UniProt P00966 (P00966 whole entry, looked up): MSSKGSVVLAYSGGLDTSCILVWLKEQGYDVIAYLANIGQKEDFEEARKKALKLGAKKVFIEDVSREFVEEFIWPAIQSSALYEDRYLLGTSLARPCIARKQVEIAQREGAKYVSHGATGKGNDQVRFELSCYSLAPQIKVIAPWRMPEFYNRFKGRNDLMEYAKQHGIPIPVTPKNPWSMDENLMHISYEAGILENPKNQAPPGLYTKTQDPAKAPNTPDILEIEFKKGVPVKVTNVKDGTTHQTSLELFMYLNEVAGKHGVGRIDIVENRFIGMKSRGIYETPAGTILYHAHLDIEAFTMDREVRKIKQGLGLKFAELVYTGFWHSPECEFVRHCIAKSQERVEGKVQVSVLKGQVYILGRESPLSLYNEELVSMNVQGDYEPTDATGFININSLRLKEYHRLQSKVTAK
Sequence of UniProt Q9NX46 (Q9NX46 whole entry, looked up): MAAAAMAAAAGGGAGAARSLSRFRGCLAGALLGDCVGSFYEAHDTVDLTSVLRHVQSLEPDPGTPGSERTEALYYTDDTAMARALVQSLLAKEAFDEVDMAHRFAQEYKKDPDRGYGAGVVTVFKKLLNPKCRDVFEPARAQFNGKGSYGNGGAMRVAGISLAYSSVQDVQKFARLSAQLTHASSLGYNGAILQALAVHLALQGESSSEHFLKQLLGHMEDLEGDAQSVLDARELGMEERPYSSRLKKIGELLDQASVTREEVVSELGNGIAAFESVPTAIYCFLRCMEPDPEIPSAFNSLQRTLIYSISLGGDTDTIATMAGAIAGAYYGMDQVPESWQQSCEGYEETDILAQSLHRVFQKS
Sequence of UniProt Q5JTZ9 (Q5JTZ9 whole entry, looked up): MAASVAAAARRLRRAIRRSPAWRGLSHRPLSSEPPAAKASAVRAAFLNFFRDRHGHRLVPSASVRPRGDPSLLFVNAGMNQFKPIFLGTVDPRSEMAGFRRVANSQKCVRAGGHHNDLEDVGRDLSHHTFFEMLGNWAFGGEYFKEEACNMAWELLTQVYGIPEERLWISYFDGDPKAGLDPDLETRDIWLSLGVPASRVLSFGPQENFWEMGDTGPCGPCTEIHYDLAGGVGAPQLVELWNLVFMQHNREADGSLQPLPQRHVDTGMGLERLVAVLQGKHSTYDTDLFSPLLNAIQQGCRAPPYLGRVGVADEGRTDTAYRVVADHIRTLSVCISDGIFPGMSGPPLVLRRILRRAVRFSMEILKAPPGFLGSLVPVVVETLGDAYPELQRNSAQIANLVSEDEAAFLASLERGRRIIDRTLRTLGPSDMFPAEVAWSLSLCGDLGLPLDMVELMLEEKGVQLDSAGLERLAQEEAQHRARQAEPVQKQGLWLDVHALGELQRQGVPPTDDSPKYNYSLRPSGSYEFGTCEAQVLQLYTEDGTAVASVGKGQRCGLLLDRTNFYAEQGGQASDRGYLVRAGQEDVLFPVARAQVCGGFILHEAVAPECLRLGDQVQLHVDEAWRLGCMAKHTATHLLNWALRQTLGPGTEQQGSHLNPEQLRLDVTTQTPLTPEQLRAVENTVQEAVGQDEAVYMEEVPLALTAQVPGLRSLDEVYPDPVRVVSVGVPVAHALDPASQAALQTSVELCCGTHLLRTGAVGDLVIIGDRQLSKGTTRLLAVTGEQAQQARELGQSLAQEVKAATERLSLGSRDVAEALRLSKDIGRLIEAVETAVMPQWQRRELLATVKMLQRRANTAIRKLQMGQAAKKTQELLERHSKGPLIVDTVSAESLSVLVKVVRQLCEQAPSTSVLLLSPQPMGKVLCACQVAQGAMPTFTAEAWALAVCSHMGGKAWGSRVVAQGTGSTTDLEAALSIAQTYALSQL
Sequence of UniProt P49748 (P49748 whole entry, looked up): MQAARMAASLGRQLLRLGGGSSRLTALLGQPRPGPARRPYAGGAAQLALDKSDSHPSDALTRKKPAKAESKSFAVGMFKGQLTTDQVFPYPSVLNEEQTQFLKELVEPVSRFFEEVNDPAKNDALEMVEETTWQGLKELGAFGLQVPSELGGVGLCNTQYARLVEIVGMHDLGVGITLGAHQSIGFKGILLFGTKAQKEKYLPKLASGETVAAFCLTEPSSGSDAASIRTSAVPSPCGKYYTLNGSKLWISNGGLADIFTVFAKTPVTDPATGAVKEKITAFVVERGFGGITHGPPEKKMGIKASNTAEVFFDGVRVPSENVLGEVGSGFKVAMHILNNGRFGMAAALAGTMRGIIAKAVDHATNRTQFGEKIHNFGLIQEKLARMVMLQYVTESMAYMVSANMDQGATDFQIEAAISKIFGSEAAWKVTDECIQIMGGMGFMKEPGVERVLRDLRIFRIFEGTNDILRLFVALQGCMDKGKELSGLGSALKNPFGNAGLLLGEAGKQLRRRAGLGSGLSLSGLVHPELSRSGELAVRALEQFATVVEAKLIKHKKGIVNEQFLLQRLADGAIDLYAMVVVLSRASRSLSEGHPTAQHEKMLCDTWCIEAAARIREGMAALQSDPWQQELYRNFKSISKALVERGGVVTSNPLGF
Sequence of UniProt Q86WA6 (Q86WA6 whole entry, looked up): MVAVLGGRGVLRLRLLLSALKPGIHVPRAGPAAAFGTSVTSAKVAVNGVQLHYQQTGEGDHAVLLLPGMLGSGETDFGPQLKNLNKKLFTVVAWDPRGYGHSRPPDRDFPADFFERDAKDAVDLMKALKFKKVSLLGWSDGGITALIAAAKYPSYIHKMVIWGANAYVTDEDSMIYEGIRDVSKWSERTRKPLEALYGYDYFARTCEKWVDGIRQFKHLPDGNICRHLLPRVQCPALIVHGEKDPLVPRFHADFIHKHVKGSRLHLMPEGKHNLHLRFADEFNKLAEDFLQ
Sequence of UniProt P49189 (P49189 whole entry, looked up): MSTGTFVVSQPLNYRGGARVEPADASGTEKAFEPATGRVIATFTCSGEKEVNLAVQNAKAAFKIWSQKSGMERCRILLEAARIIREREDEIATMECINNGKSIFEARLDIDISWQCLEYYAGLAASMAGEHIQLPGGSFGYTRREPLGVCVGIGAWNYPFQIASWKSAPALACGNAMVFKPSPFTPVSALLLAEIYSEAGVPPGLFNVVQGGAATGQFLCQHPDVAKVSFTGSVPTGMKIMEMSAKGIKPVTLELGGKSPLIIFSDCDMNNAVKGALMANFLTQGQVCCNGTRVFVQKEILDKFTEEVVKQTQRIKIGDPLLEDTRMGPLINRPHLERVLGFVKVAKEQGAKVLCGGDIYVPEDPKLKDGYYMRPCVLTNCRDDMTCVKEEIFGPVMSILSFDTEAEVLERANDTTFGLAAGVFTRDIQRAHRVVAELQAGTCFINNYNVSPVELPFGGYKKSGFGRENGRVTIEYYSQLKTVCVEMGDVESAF

Target | log2 fold change [1] | log2 fold change (volasertib) | log2 fold change [2] | log2 fold change (epoxomicin) | log2 fold change [3] | log2 fold change [4] | log2 fold change [5] | log2 fold change (rosiglitazone) | log2 fold change [6] | log2 fold change [7] | log2 fold change (saracatinib) | log2 fold change (sotrastaurin) | log2 fold change (alvocidib) | log2 fold change (Tubastatin A) | log2 fold change [8] | log2 fold change (defactinib) | log2 fold change (rucaparib) | log2 fold change [9] | log2 fold change (encorafenib) | log2 fold change [10]
ARFGAP2 (UniProt Q8N6H7) | -0.052 | -0.257 (active) | 0.067 | 0.009 | -0.037 | 0.023 | 0.017 | 0.038 | -0.015 | -0.068 | 0.037 | -0.051 | -0.083 | 0.03 | 0.025 | -0.023 | 0.017 | 0.017 | 0.05 | -0.02
BTAF1 (UniProt O14981) | -0.087 | -0.265 (active) | 0.061 | 0.086 | -0.047 | -0.07 | 0.027 | -0.042 | -0.055 | -0.09 | 0.087 | 0.001 | -0.022 | -0.041 | -0.027 | -0.074 | -0.089 | -0.012 | 0.026 | 0.007
ADPRHL2 (UniProt Q9NX46) | -0.027 | 0.071 | -0.028 | 0.145 | -0.05 | -0.093 | 0.116 | 0.002 | -0.042 | 0.133 | 0.039 | -0.001 | -0.003 | 0.031 | 0.049 | 0.015 | -0.085 | -0.026 | -0.009 | -0.116
ASS1 (UniProt P00966) | 0.02 | 0.024 | 0.412 | 0.025 | -0.024 | 0.04 | -0.072 | 0.071 | 0.025 | -0.005 | 0.062 | 0.088 | -0.098 | -0.183 | -0.047 | -0.007 | 0.11 | -0.122 | -0.018 | 0.045
ATP1A1 (UniProt P05023) | 0.058 | 0.059 | -0.029 | -0.025 | 0.021 | -0.026 | -0.009 | -0.004 | -0.053 | 0.26 (active) | 0.046 | 0.039 | -0.034 | -0.026 | -0.026 | -0.024 | -0.009 | 0.011 | -0.001 | 0.014
AARS2 (UniProt Q5JTZ9) | 0.001 | -0.199 | 0.023 | 0.023 | -0.015 | -0.05 | 0.031 | 0.054 | -0.062 | -0.312 (active) | 0 | -0.05 | -0.1 | -0.096 | -0.019 | -0.027 | 0.008 | 0.004 | 0 | -0.017
ATP6V1H (UniProt Q9UI12) | -0.085 | -0.093 | 0.069 | 0.098 | 0.041 | -0.244 (active) | 0.012 | 0.048 | -0.026 | -0.069 | -0.047 | -0.015 | -0.065 | 0.046 | -0.016 | -0.042 | 0.016 | 0.054 | 0.016 | -0.043
ADD2 (UniProt P35612) | 0.037 | 0.031 | -0.044 | 0.006 | 0.025 | -0.043 | -0.038 | 0.003 | -0.02 | 0.008 | 0.049 | -0.004 | -0.031 | -0.025 | -0.033 | -0.051 | -0.012 | 0.001 | -0.025 | -0.003
AAMP (UniProt Q13685) | 0.072 | 0.051 | -0.016 | -0.017 | 0.023 | -0.016 | 0.011 | 0.001 | -0.004 | 0.054 | -0.002 | 0.006 | -0.017 | -0.049 | 0.022 | -0.102 | 0.054 | -0.014 | -0.016 | -0.009
ALDH18A1 (UniProt P54886) | -0.418 | -0.713 (active) | 0.092 | 0.1 | -0.117 | -0.208 | 0.041 | 0.148 | 0.054 | -0.054 | -0.038 | -0.178 | 0.063 | -0.027 | -0.065 | -0.122 | 0.001 | -0.281 | 0.098 | -0.047
AP2M1 (UniProt Q96CW1) | 0.072 | -0.041 | 0 | 0.002 | 0.013 | -0.006 | -0.046 | -0.018 | 0.023 | 0.006 | 0.032 | 0.008 | 0.017 | 0.002 | 0.005 | 0.016 | 0.026 | 0.001 | 0.008 | -0.014
ALG3 (UniProt Q92685) | 0.005 | -0.164 | 0.02 | 0.039 | -0.022 | -0.037 | -0.002 | 0.049 | -0.028 | 0.033 | 0.145 | -0.047 | 0.055 | -0.056 | 0.116 | 0.009 | 0.1 | 0.056 | 0.076 | 0.013
BPHL (UniProt Q86WA6) | 0.013 | -0.005 | 0.065 | 0.005 | 0.027 | -0.017 | -0.07 | 0.041 | 0.017 | 0.063 | 0.056 | 0.019 | -0.083 | -0.259 | 0.025 | -0.014 | 0.069 | 0.006 | -0.012 | -0.017
ACADVL isoform 3 (UniProt P49748) | 0.119 | 0.099 | -0.007 | 0.025 | 0.008 | -0.014 | 0.004 | -0.004 | -0.054 | -0.045 | 0.027 | 0.056 | -0.031 | -0.028 | -0.022 | -0.011 | -0.007 | 0.008 | -0.021 | -0.001
AIFM2 (UniProt Q9BRQ8) | 0.002 | -0.035 | -0.058 | -0.035 | -0.025 | -0.017 | 0.003 | 0.001 | -0.069 | 0.068 | 0.017 | 0.08 | -0.02 | -0.026 | -0.016 | -0.029 | 0.011 | 0.003 | -0.017 | -0.01
ALDH9A1 isoform 3 (UniProt P49189) | 0 | -0.003 | -0.048 | 0.011 | 0.003 | -0.025 | -0.01 | -0.004 | -0.065 | -0.027 | -0.019 | 0.01 | -0.007 | -0.024 | 0.05 | -0.024 | -0.054 | -0.009 | -0.016 | -0.005
